ChEMBL document CHEMBL4513216, “Probing the Open Global Health Chemical Diversity Library for Multistage-Active Starting Points for Next-Generation Antimalarials” (ACS Infect Dis, 2020)
Among all 69,000 compounds or so, about 8,600 (12%) showed an effect of 50% or more. This is one part of a sample in which strong results are shown more often than they occur.

system: Plasmodium berghei; assay: Screen against P. berghei liver stage (PbLuc), transformed with Luciferase, at 10uM; type: functional, HepG2; conditions: tested at 10 uM

SMILES	INHIBITION [%]
Clc1ccc(CN2CCCC(Cn3cncn3)C2)c2ncccc12 (stereo unspecified)	35.1
Cc1cc(N(C)Cc2ncc(-c3ccccc3C(=O)O)s2)ncn1	5.6045
Cc1ccccc1N1CC(c2nnc(N)s2)CC1=O (stereo unspecified)	-37.1
Cc1ccc(-c2cc(CNC(=O)N3CCC(O)CC3)on2)cc1	-25.8
Cc1cc(SCC(=O)O)nc2nn(CC(F)F)c(C)c12	96
CS(=O)(=O)NC(=O)c1ccn(-c2cccc(Br)c2)n1	16.3
CN(c1ccc(CNC(=O)c2c[nH]c(=O)c(Cl)c2)cc1)C1CCCCC1	77.6
OCCN(Cc1ccno1)Cc1cc(Br)ccc1F	25.3
COc1nccnc1N1CCC2(CC1)C(=O)N(C)c1ccccc12	-55
O=C(c1cncs1)N1CCCC1c1ccn[nH]1 (stereo unspecified)	-28.6
Cc1ccc(=O)n(CC2(O)CCN(Cc3cnc(C)nc3)CC2)n1	15.9
Cc1ccc(NC2CCN(C(=O)CCn3nc(C)cc3C)CC2)nn1	15.4
O=C(c1ccsc1)N1CCN2C[C@H](OCc3cccnc3)C[C@H]2C1	21.6
COc1ccc(Cl)cc1-n1nc(C2CCCC2)nc1Cn1cnnn1	70.4
Cc1nnc([C@H]2C[C@@H]3CCN(Cc4ccc(C)o4)C[C@H]3O2)[nH]1	31.7
Cc1ccc(NC(=O)NCCc2ccncc2C)c(N(C)C)n1	-0.554
COc1cccc2c(=O)n(Cc3cc(C4CC4)[nH]n3)cnc12	-6.94
Cn1nc(C2CCN(C(=O)c3cnccn3)C2)cc1CCO (stereo unspecified)	45.2
Cc1ccc(CNC(=O)c2cc(C)n(C)n2)o1	35.75

SMILES	INHIBITION [%]
CN1C[C@H](NC(=O)c2cscn2)[C@@H]2OCCC[C@@H]21	35.8
O=C(c1cnccn1)N1CCN2C[C@H](OCc3ccccc3)C[C@H]2C1	11
CCc1nnc(C(C)N2CCCN(C(=O)OCC(C)C)CC2)o1 (stereo unspecified)	36.5
OCCN1CCCCC1c1cc[nH]n1 (stereo unspecified)	6.26
CC(C)c1nc(CN2CCCC2c2cnn(C)c2)cs1 (stereo unspecified)	19.4
CN(C(=O)Cn1nc(-c2ccccc2Cl)ccc1=O)C1CCS(=O)(=O)C1 (stereo unspecified)	48.1
COCc1cnc2n1CCN(C(=O)c1oc3ccccc3c1C)C2C (stereo unspecified)	52.1
CC(C)N1CCOCC2(CCCN(C(=O)c3cncn3C)C2)C1 (stereo unspecified)	76.3
CC(=O)NCCNC(=O)CNC1CCCN(c2ccc(C)nn2)C1 (stereo unspecified)	47
Cc1csc(C2(NCc3csc(C4CC4)n3)CCCC2)n1	24.2
CC(=O)N1CCN(C(=O)CN2CCCC2Cn2nc(C)cc2C)CC1 (stereo unspecified)	-14.6
CSc1nc2cc(C)n(CC(=O)NC(C)C)c2c(=O)n1CC(C)C	43.9
Cc1ccc2cnn(CCC(=O)Nc3c(C)nn(C)c3C)c2c1	-8.19
COCCN1CCC(C)(c2cc(O)[nH]n2)CC1	9.05
Cc1cccc(CN2CCc3[nH]nc(C(=O)N4CCNC(=O)C4)c3C2)n1	49.7
Cc1cnc(C(=O)N2CCC3(CC2)CN(c2ccccn2)CCO3)cn1	56.7
CCCN(CCC)Cc1nnsc1Cl	10.8
COc1cc(NCC(O)CN2CCCCCC2)ncn1 (stereo unspecified)	-25
O=C(Cc1ccc(F)cc1)N1CCn2cc(Cn3cccn3)nc2C1	51.2

SMILES	INHIBITION [%]
CS(=O)(=O)NC[C@H]1Cn2c(-c3ccc(Cl)cc3)cnc2CO1	5.58
CN(CC1CCCCO1)c1nc(-c2cccnc2)nc2c1CCNC2 (stereo unspecified)	72.3
CC(C)c1nccc(CN(C)Cc2cccc(-n3cccn3)c2)n1	6.9
CCCc1n[nH]c(C2CN(CCCS(=O)(=O)N(C)C)CCO2)n1 (stereo unspecified)	-21.7
Cc1ccc(Cn2nc(C)c3c(C(=O)O)c(Cl)c(C)nc32)cc1	3.52
Cc1cc(F)cc(NC(=O)N(C)CC(C)(CO)CO)c1	-31.38
O=C(Cc1ccc(Cl)s1)Nc1ccc2c(c1)C(=O)NC2=O	-97.9
CCn1c(C)nnc1CN(C)C1CCN(CC2CCC2)C1 (stereo unspecified)	-4.16
O=C(CN1C(=O)CCC1=O)NCC1(O)CCc2ccccc21 (stereo unspecified)	5.58
CN1Cc2ccccc2N(CC(O)C(F)(F)F)CCC1=O (stereo unspecified)	18.4
COCc1noc(-c2ccc(N3CCCCC3COC)nc2)n1 (stereo unspecified)	48.5
Cc1noc(C2CCCN(C(=O)c3cc(Cl)ccc3F)C2)n1 (stereo unspecified)	-49.5
NCc1cnn(-c2ccccc2C(=O)N2CCCC(C(N)=O)C2)c1 (stereo unspecified)	9.05
CCN1CC[C@@]2(C(=O)Nc3ccccc3)CCN(S(C)(=O)=O)CC[C@@H]12	35.8
Cc1occc1CNC(=O)C1(C)CCCN(C(=O)c2ccccc2)C1 (stereo unspecified)	58.3
O=S(=O)(NCc1ccccc1)N(Cc1ccccn1)CC1CCCO1 (stereo unspecified)	-1.91
Cc1noc(C)c1-c1ccc(C2CCCN2C(=O)Cn2ccnc2)nc1 (stereo unspecified)	53.2
Cc1ccc(N2CCCC(NCCS(C)(=O)=O)C2)nn1 (stereo unspecified)	64.4
